# Paper PMC4336329 (PLoS ONE, 2015)
# The campaign covered roughly 310,000 compounds. About 14,000 (4.5%) showed an effect of 50% or more. Effects have a minus sign here. Many of the other results were omitted from the sample, so strong results are more common in it than they were.
# Target: human ether-à-go-go-related gene (hERG) potassium channel (human, UniProt Q12809)
# Experiment: primary screen, population patch clamp on CHO cells stably expressing hERG; higher = less effect of the substance
# 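Note: peak tail current of the secondary pulse compared with the same well before compound.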
# Sequence of human ether-à-go-go-related gene (hERG) potassium channel (Q12809 whole entry, looked up): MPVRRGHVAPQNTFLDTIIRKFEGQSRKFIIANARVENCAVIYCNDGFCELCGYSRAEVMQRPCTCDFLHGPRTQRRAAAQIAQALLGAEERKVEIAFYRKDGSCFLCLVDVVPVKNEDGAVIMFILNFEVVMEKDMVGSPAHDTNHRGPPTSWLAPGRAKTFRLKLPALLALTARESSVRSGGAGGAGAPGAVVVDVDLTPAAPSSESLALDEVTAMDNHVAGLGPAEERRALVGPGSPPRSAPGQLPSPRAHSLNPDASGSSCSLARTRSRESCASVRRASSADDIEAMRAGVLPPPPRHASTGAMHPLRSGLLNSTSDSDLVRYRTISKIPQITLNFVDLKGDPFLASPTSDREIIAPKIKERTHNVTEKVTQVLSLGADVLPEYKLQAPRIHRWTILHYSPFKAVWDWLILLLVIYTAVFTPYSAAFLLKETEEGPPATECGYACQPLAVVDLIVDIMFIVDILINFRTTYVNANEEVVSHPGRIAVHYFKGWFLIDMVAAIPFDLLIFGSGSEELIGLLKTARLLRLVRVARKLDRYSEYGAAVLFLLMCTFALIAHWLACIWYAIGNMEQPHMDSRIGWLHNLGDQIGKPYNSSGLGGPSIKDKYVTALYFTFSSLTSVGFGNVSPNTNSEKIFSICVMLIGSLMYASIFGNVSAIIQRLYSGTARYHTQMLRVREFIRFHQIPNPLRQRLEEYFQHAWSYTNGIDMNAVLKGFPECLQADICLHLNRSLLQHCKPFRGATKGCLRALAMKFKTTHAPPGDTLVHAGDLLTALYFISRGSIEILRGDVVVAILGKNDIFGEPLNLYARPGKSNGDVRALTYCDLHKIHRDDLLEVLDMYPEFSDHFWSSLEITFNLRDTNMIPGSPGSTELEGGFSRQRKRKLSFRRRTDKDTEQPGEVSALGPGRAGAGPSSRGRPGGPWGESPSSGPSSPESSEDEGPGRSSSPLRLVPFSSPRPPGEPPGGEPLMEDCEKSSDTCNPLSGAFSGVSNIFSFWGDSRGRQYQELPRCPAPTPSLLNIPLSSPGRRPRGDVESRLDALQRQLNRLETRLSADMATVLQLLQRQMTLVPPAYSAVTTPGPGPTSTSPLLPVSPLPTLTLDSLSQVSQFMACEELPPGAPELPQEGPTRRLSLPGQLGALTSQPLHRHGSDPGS
row,Structure (SMILES),"hERG current change (%, negative = inhibition) at 10uM [%]"
1,CCN(CC)S(=O)(=O)N1CCC(C(=O)NCc2ccc(C)cc2)CC1,-16.9
2,CC(C)CCN1CCN(CC#Cc2ccccc2)CC1CCO (stereo not shown),-49.9
3,Cc1cccc(C)c1NC(=O)CSc1nnnn1C,-1.61
4,CCC1CCCCN1C(=O)CCS(=O)(=O)c1ccccc1 (stereo not shown),13.7
5,COc1ccccc1OCC(=O)NCCS(=O)(=O)N1CCN(c2ccccc2)CC1,-44.4
6,CCN1CCN(c2cc(C)c3cc(NC(=O)c4cccs4)ccc3n2)CC1,-55.1
7,COc1cccc(-n2nnc3c(=O)n(CC(=O)OCc4ccccc4)cnc32)c1,9.39
8,COc1ccc(Cl)cc1NC(=O)CN(C)C(=O)c1ccc(N2CCCCC2)c([N+](=O)[O-])c1,-18.8
9,O=[N+]([O-])c1ccc(Nc2ccccc2)c2nonc12,-8.36
10,CCN(CC(=O)NCc1ccc(Cl)cc1)CC(=O)NC1(C#N)CCCC1,-19.2
11,CC(C)(C)C(=O)N1N=C(c2ccc(NS(C)(=O)=O)cc2)CC1c1cccs1 (stereo not shown),-18.6
12,CCOc1ccccc1-c1nc(-c2ccncc2)no1,-15.8
13,COCCn1c(-c2cccs2)csc1=Nc1cccnc1,-15.3
14,O=S(=O)(c1cccc(-c2nnc(SC(F)F)n2-c2ccccc2)c1)N1CCCCC1,-30.3
15,COCc1cc(CN2CCN(CCc3ccccc3)C(CCO)C2)ccc1OC (stereo not shown),-56.9
16,CCOCCCN1CN(Cc2ccccc2)CNC1=S,14.3
17,Cc1cc(C=C2C(=O)c3ccccc3C2=O)c(C)n1-c1ccccc1,7.13
18,CCOC(=O)c1cnc(SCC(=O)Nc2ccccc2C(=O)OC)nc1N,-13.1
19,COc1ccc(N2CCN(c3nc(Cl)nc(Nc4ccc(F)cc4)n3)CC2)cc1,7.8
20,N#CC1=C(N)SC(N)=C(C#N)C1CCc1ccccc1,26.4

row,Structure (SMILES),"hERG current change (%, negative = inhibition) at 10uM [%]"
1,CCCCc1cc2ccccc2c(OCCN(C)C)n1.Cl,-61.9
2,C/C(=N/NC(=O)CN1CCN(Cc2ccccc2Cl)CC1)c1cccnc1,-10.4
3,COc1cccc(N2CCN(S(=O)(=O)c3cccc4cccnc34)CC2)c1,15.5
4,COc1ccc(/C=C(\NC(=O)c2ccccc2)C(=O)OCC2CCCN3CCCCC23)cc1OC (stereo not shown),-40.7
5,CCOC(=O)N1CCN(C(=O)/C(=C/c2cccs2)NC(=O)c2ccc(OC)c(OC)c2)CC1,-71.2
6,CC(C)(C)NC(=O)CSC(=Nc1ccccc1F)NC#N,-0.709
7,Cc1cccc(C)c1OCC(O)CN1CCN(c2ccccc2)CC1.Cl (stereo not shown),-53.1
8,Cc1nc(-c2ccncc2)nc(NCCNc2ncccc2C(F)(F)F)c1Cl,6.57
9,Cc1ccc(C(C(=O)NCc2ccco2)N(C(=O)CNC(=O)c2cccs2)c2ccc(C)cc2)cc1 (stereo not shown),27.3
10,Cc1cc(C(=O)CC#N)c(C)n1-c1ccc(OC(F)F)cc1,-21.5
11,S=c1[nH]nc(COc2ccc(Cl)cc2)n1C1CCCCC1,14.3
12,COc1ccc(C2Nc3ccccc3C(=O)N2Cc2ccccc2)cc1Cn1nnc2ccccc21 (stereo not shown),-25.1
13,CC(C)C(c1nnnn1Cc1ccc(F)cc1)N1CCN(Cc2ccc3c(c2)OCO3)CC1 (stereo not shown),-43.3
14,C/C(N)=C(/C#N)C(=O)COC(=O)CCS(=O)(=O)c1ccccc1,12.1
15,CNCC(O)CN(c1ccccc1)c1ccccc1 (stereo not shown),-39.8
16,CCOc1ncccc1C(=O)NCCc1ccc(Cl)cc1,-5.75
17,O=C(c1ccc([N+](=O)[O-])cc1)N(Cc1cccs1)C1CCS(=O)(=O)C1 (stereo not shown),-50
18,CCc1ccc(Nc2n[n+](-c3ccccc3)c(-c3ccc(OCc4ccccc4)cc3)s2)cc1.[Cl-],-45.2
19,c1cncc(CSc2nnc3ccc(-c4ccncc4)nn23)c1,-26.7
20,CC(C)CNC(=S)N1CCC(C(=O)c2ccc(F)cc2)CC1,-61.4
